High-throughput results (PubChem BioAssay)
HEK293 tox – Cytotoxic Profiling in HEK 293 Cell Line of Diverse Libraries Using Quantitative High-Throughput Screening | HEK 293 viability, ATP luminescence (CellTiter-Glo), 48-72 h | Potency, µM (highest dose often 115 µM), without a hit: at the highest dose activity change, negative = cytotoxicity, actives largely listed as inhibitors | 94,000 tested, 6.6% active | AID 1345083, 2018; further: nearly all actives have a fitted effect of over 60% in size
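Pintool-delivered compounds were incubated with HEK 293 cells (250 cells/well) at 37 degree Celsius for 48 or 72 hr. ATP-dependent luminescence (CellTiter-Glo) then reported remaining viable cells.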
NIH3T3 tox – Cytotoxic Profiling in NIH 3T3 Cell Line of Diverse Libraries Using Quantitative High-Throughput Screening; NIH 3T3 viability, CellTiter-Glo ATP luminescence, 48-72 h; Potency, µM (titrated, usually from 96.7 µM), for the others: at the top dose activity change, negative = cytotoxicity, usual class: inhibitors; 94,000 tested, 4.3% active; AID 1345082, 2018; further: nearly all actives have a fitted effect of over 55% in size
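ATP-dependent luminescence (CellTiter-Glo) served as the viability signal for NIH 3T3 cells treated with compound for 48 or 72 hr at 37 °C.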
Luciferase inh – Firefly luciferase inhibition profiling of diverse chemical library using quantitative high-throughput screening; purified P. pyralis luciferase, luminescence, biochemical; Potency, µM (doses to about 115 µM), actives largely listed as inhibitors; 76,000 tested, 2.5% active; AID 1347043, 2019; further: nearly all actives have a fitted effect of over 65% in size
Target sequence (P08659 whole entry, looked up): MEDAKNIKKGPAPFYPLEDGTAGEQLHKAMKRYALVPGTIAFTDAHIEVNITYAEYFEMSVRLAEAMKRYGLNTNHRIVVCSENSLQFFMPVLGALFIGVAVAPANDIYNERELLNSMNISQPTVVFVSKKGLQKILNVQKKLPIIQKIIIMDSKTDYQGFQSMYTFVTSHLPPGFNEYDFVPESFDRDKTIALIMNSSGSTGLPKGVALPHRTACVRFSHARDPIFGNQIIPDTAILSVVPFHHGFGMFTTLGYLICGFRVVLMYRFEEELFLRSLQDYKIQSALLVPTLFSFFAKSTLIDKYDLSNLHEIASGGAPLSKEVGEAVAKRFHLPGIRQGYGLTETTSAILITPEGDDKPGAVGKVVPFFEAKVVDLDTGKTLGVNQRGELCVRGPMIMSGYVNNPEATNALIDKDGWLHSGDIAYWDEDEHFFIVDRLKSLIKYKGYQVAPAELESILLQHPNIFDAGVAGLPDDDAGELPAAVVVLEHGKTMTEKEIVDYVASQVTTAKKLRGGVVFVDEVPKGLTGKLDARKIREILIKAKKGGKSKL
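Biochemical qHTS: compound (6-point titration) added to 10uM D-luciferin plus 10uM ATP in Tris acetate pH 7.5 buffer with Mg, Tween-20 and BSA, then purified enzyme at 10nM; light output imaged.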
NPR1 antag – Natriuretic polypeptide receptor (hNpr1) antagonism - Primary qHTS; Atrial natriuretic peptide receptor 1 (Homo sapiens), P16066; HEK293 hNpr1 GloSensor cGMP, ANP-stimulated luminescence; Potency, µM (top dose mostly 46.3 µM), for the others: top-dose activity change, negative = inhibition, usual class: inhibitors; 76,000 tested, 1.6% active; calls by dose curve; further: nearly all actives have a fitted effect of over 60% in size
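HEK293 cells stably expressing human Npr1 and cGMP GloSensor pGS-40F, loaded 2 h with 2% GloSensor reagent, given compound 30 min at room temperature. Luminescence read before and 20 min after 0.1 nM hNppA.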
Active calls of the source: *; i = inactive; u = inconclusive; x = not tested or not shown; [ ] = remark or other dose. An excerpt weighted towards active compounds, which were near 11% of everything screened. Unless noted, the call rests on the fitted dose curve; in most records, active means well fitted curve in the direction sought with a large enough effect; inconclusive means small, poorly fitted or top-dose-only effect, or another doubt; inactive means no such curve, though single readings can be large; an effect the other way counts as inactive or inconclusive. On the % scale 0 is the no-effect control and ±100 the full control effect; potency means the concentration at half of the fitted maximal effect.

SMILES	HEK293 tox	NIH3T3 tox	Luciferase inh	NPR1 antag
CC[C@H]1CN(C(=O)Nc2cccc(OC)c2)CC[C@H]1CC(=O)NCc1ccccc1	-13%[172 µM]	-30%[174 µM]	i	-13%[70.6 µM]
COc1ccc(-c2ccnc(N[C@H]3CO[C@H]4[C@@H]3OC[C@H]4OC(=O)Nc3cccc(C(F)(F)F)c3)n2)cc1	u	u	i	-19%
O=C(Nc1cc(-c2ccccn2)nn1-c1ccccc1)c1ccc(Cl)cc1	-11%	-15%	x	x
Cn1ncc2c(C(=O)NCc3cccs3)cc(-c3ccc(Cl)cc3Cl)nc21	40µM*	u	x	x
O=C(NCCCc1ccccc1)c1cc2n(n1)CC(c1ccc3c(c1)OCO3)OC2 (stereo not drawn)	u	28µM*	i	-23%
Cc1ccsc1C(=O)N1CCC2(CC1)CC(N(Cc1ccccc1)C1CC1)CCO2 (stereo not drawn)	40µM*	u	i	-26%
COCc1ccc2c(c1)c(OC(C)(C)C(=O)NCc1ccncc1)nn2Cc1ccccc1	-28%	28µM*	i	3%
CC(C)(CC1Cc2ccccc2C1)NC(=O)C1CC2(CCNCC2)CN1 (stereo not drawn)	25µM*	32µM*	i	0%
CCc1nc(-c2ccc(OC3CCN(C(=O)c4sc(C)nc4C)C3)cc2)no1 (stereo not drawn)	45µM*	u	i	-20%
O=C(Cc1ccccc1Cl)Nc1cccc(-c2nnc3n2CCCC3)c1	-10%	-10%	i	2%
O=[S+]([O-])(NC1CCCN(c2ccc3nnc(C4CC4)n3n2)C1)c1cccc(C(F)(F)F)c1 (stereo not drawn)	u	5.6µM*	x	x
COc1cccc(Nc2ncc3c(n2)C(C)(C(=O)NCc2cccnc2)CC3)c1 (stereo not drawn)	79µM*	u	i	-2%[70.6 µM]
CN1CCC2(C1)CN(Cc1ccccc1)c1ccc(C(=O)NCc3cccs3)cc12 (stereo not drawn)	45µM*	28µM*	i	0%[70.6 µM]
O=C(c1ccc(C2CCNC2)cc1)N(Cc1ccccc1)CC1CCC1 (stereo not drawn)	25µM*	u	i	-4%
O=C(NC1CCCCC1)C1(CCO)CC12CCOCC2 (stereo not drawn)	0%	-6%	x	x
O=C(NC1CCN(CCn2nc3n(c2=O)CCCC3)C1)c1ccccc1Cl (stereo not drawn)	0%	-7%	x	x
Cc1noc(C)c1-c1cc(-c2ccccc2F)cn2cncc12	79µM*	u	i	-3%[70.6 µM]
COc1cc(-c2nc(-c3c(C)noc3C)cc3cc(CN(C)C)oc23)ccn1	79µM*	40µM*	i	-13%[70.6 µM]
O=C1Nc2ccccc2C12CCN(Cc1ccc(F)cc1)C2 (stereo not drawn)	u	-16%	x	x
O=C(NCCn1cccc1-c1nc(-c2ccc3c(c2)OCO3)no1)c1ccc(Cl)s1	u	u	u	-17%
O=C(C1CC=CCC1)N1CCc2[nH]nc(-c3ccc(C(F)(F)F)cc3)c2C1 (stereo not drawn)	25µM*	u	i	-6%
O=C(C1CCCN1C(=O)C1CCCC1)N1CCC(N2CCOCC2=O)CC1 (stereo not drawn)	4%	-3%	x	x
O=C(NCCc1ccccc1F)C1CCc2nnc(CN[S+](=O)([O-])c3ccccc3Cl)n21 (stereo not drawn)	-7%	-23%	x	x
Cc1cc2cc(-c3c(C)noc3C)nc(N(C)CCN(C)C)c2o1	100µM*	u	i	4%[70.6 µM]
CC(C)C(=O)N1CCC2(CC1)OC(=O)N(CCOc1ccccc1)C2(C)c1cccnc1 (stereo not drawn)	-34%[172 µM]	u	i	-5%[70.6 µM]
SMILES	HEK293 tox	NIH3T3 tox	Luciferase inh	NPR1 antag
COc1ccc(C(=O)N2CCC3(CC2)N=C(c2ccccc2)NO3)cc1OC	7%	i	i	1%
CN1CCN(C(=O)c2cc3n(n2)CC(c2ccc(Br)cc2)OC3)CC1 (stereo not drawn)	40µM*	u	i	-11%
COCc1nc(-c2ccc(OC3CN(C(=O)c4cc(C)n(C)n4)C3)cc2)no1	u	-24%	i	-23%
COc1cccc(-c2cnc3n[nH]c(-c4ccccc4)c3n2)c1	56µM*	40µM*	i	-5%[70.6 µM]
COCCNC(=O)c1cc(C(C)(C)C)nc2c1cnn2C	u	-26%[138 µM]	x	x
COCCNC(=O)c1ccc2oc(-c3ccc(OC)nc3)nc2c1	u	-18%	x	x
COCc1nc(-c2ccc(OC3CCN(C(=O)Cc4c[nH]c5ccccc45)C3)cc2)no1 (stereo not drawn)	35µM*	u	i	u
O[C@H]1CC[C@@H](Cc2cc(-c3ccccc3)on2)O[C@@H]1CNC1CCCCC1	100µM*	u	i	-22%[70.6 µM]
COc1ccc(CN2Cc3cc(NC(=O)Cc4ccccc4)ccc3OC(C)C2=O)cc1 (stereo not drawn)	u	u	i	-17%
C=CCn1cc2c3c(cccc31)[C@H](CC(C)C)N[C@H](C(=O)NCc1ccccc1OC)C2	40µM*	25µM*	i	-5%[70.6 µM]
Cc1ccccc1CN1CCc2nc(C(=O)Nc3ccccc3)oc2CC1	40µM*	u	u	10µM*
O=C(NCC1CC1)c1cc(-c2cccc(C(F)(F)F)c2)c2cccn2n1	28µM*	u	x	x
COc1ccc(F)cc1-c1ccc(CN2CCCCC2C(=O)NC(C)CCc2ccccc2)cc1 (stereo not drawn)	25µM*	u	x	x
O=C1CC2(CCN(C(=O)C3CCCN3C(=O)c3ccc(F)cc3)CC2)Oc2ccccc2N1 (stereo not drawn)	-6%	-18%	x	x
Cc1cc(C)cc(NC(=O)C2CCN(C(=O)c3ncn4c3COC(c3ccc(F)cc3)C4)CC2)c1 (stereo not drawn)	5%	1%	u	-3%
CCCCOC(=O)N1C[C@@H](C(N)=O)[C@@H]2Oc3c(C)cccc3[C@@H]21	u	-23%	x	x
COc1ccc(-c2ccc(C(=O)NC3CCCCC3)c(Cl)c2)nn1	u	-30%	x	x
Nc1nc2c(s1)C(c1cccc(F)c1F)CC(=O)N2 (stereo not drawn)	-3%	i	i	7%
COc1cccc(-c2cc(C(=O)Nc3ccc(F)cc3)c3cnn(C)c3n2)c1	u	-13%	x	x
Cc1ccccc1OCC(=O)N1CCc2c(nc3cc(-c4ccccc4Cl)[nH]n3c2=O)C1	u	u	i	-14%
O=C(c1ccccc1F)N1CCC(c2nn(-c3ccccn3)c(=O)[nH]2)CC1	-7%	-14%	x	x
NC(=O)c1cccc(-c2ccc3c(n2)CN(Cc2ccc(F)cc2)C(=O)CO3)c1	u	u	i	u
CC(C)NC(=O)C1CCC(=O)N1C1CCN(C(=O)Cc2ccc(Cl)cc2)CC1 (stereo not drawn)	1%	-14%	x	x
